# A selection: hits, their analogues and other compounds. The true share with any hit is near 7.5%.
# KinaseGlo FLuc = Counterscreen for Luciferase (Kinase-Glo TM) Inhibition; Luciferin 4-monooxygenase (Photuris pensylvanica), Q27757; Kinase-Glo luciferase, ATP luminescence, 8 min; Potency, µM (titrated, usually from 38.3 µM), without a hit: top-dose activity change, negative = inhibition, usual class: inhibitors; hit rate 0.28% among 200,000; AID 1379, 2008; also: % is scaled to controls: 0 for no effect and ±100 for the full control effect; nearly all actives have a fitted effect of over 60% in size
#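 Light output from Kinase-Glo luciferase with luciferin and 10 uM ATP in 50 mM imidazole pH 7.2, KCl, MgCl2, Tween 20, BSA; compound pin-delivered, 8-min ambient incubation, then luminescence read.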
# NPC1 prom act = qHTS Assay for NPC1 Promoter Activators; hit rate 2.4% among 320,000; Potency, µM (highest dose often 9.22 µM), for the others: at the top dose activation, most hits filed as activators; Huh7 NPC1 promoter luciferase reporter, 24 h; also: % of control where 0% means no effect; nearly all actives have a fitted effect of over 60% in size
#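 Luciferase expression driven by the NPC1 promoter was measured in stably transfected Huh7 cells after a 24 h compound incubation, using a luciferase reagent and a luminescence read.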
# FLuc counter = qHTS profiling assay for firefly luciferase inhibitor/activator using purifed enzyme and Km concentrations of substrates (counterscreen for miR-21 project); Luciferin 4-monooxygenase (Photinus pyralis), P08659; purified FLuc, Km substrates, luminescence inhibition; Potency, µM (doses to about 57.5 µM), inactives show at the top dose activity change, negative = inhibition, usual class: inhibitors; hit rate 6.9% among 360,000;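 also: plate controls were vehicle for no effect and reference inhibitor for full effect; nearly all actives have a fitted effect of over 55% in size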
# Target sequence (P08659 whole entry, looked up): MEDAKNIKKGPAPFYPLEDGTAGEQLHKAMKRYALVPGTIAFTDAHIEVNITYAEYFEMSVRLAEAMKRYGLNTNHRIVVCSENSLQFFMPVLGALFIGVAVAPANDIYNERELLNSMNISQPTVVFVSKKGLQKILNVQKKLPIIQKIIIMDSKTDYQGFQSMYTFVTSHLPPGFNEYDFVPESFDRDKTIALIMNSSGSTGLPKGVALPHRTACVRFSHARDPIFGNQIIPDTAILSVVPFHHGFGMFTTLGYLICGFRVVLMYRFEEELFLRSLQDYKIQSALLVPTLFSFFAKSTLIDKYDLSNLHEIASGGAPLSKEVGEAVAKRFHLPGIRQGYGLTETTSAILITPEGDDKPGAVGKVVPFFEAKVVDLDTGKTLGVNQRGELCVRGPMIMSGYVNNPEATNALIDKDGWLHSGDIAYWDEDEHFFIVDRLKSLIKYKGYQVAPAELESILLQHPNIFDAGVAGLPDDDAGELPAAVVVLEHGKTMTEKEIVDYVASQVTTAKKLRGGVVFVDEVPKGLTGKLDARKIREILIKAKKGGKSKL
#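 Purified P. pyralis luciferase (10nM final) with 10uM D-luciferin and 10uM ATP (Km levels) in 50mM Tris acetate pH 7.5, 10mM Mg acetate, 0.01% Tween-20, 0.05% BSA; qHTS 6-point titration, ~60 µM downward; luminescence read.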
# ELG1 genotoxic = qHTS screen for small molecules that induce genotoxicity in human embryonic kidney (HEK293T) cells expressing luciferase-tagged ELG1. HEK293T ELG1-luciferase reporter, luminescence, 16 h. Potency, µM (doses to about 46 µM), for inactives: top-dose activity change, positive = activation, most hits filed as activators. hit rate 1.3% among 330,000; also: % of control where 0% means no effect; nearly all actives have a fitted effect of over 60% in size
#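 Reporter readout depends on ELG1 protein level, which increases with genetic stress. After 16 hr compound exposure at 37 °C, luciferase activity was quantified using ONE-Glo.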
# SMN2 splice enh = qHTS Assay for Enhancers of SMN2 Splice Variant Expression | hit rate 2.8% among 210,000 | Potency, µM (doses to about 46.1 µM), for the others: top-dose activity change, positive = activation, hits mostly activators | HEK293 SMN2-luciferase splicing reporter, luminescence, 30-36 h | AID 1458, 2008; also: % of control where 0% means no effect; nearly all actives have a fitted effect of over 55% in size
#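 HEK293 cells carry an SMN2 […]–luciferase reporter in which exon 7 inclusion puts luciferase in frame. Cells were plated 10-12 h before compound addition, then incubated 30-36 h at 37C. ONE-Glo luminescence was read; sodium butyrate at 4.5 mM final served as control.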
# Rab9 prom act = qHTS Assay for Rab9 Promoter Activators | Huh7 Rab9 promoter-luciferase reporter, luminescence, 24 h | hit rate 2.8% among 320,000 | AID 485297, 2010 | Potency, µM (top dose mostly 9.22 µM), inactives show top-dose activation, negative = inhibition, actives largely listed as activators; also: % of control where 0% means no effect; nearly all actives have a fitted effect of over 60% in size
#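 Cells were plated at 1500 per well in reduced-serum medium with 10% FBS and left 2 h. Compound in DMSO was then added for 24 h at 37 °C. Reporter signal was read by luminescence after 10 min with luciferase detection reagent.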
# Active calls of the source: *; ? = inconclusive; nt = no result given; [ ] = another dose, or the depositor's remark. Calls follow the shape of the dose curve; as a rule, active = well fitted curve in the direction sought with a large enough effect; inconclusive = small, poorly fitted or top-dose-only effect, or another doubt; inactive = no such curve, though single readings can be large; an effect the other way counts as inactive or inconclusive. Potency is read from the fitted curve at half-maximal effect.
SMILES,KinaseGlo FLuc,NPC1 prom act,FLuc counter,ELG1 genotoxic,SMN2 splice enh,Rab9 prom act
O=C(CCc1nnc(CCc2c[nH]c3ccccc23)o1)NC1CCC1,nt,?,21.3µM*,?,nt,3.55µM*
Cc1ccc(C(=O)Nc2cccc(C(=O)NCc3ccco3)c2)cc1,-2.4%,?,12µM*,11.7%,?,27.6%
CC1=CCC(/C=N\Nc2nnc3c(n2)[nH]c2ccccc23)CC1 (stereo unspecified),-3.7%,?,1.51µM*,?,9.4%,?
COc1ccc2oc(=O)c(C(=O)N3CCN(c4ccccc4C)CC3)cc2c1,-3.1%,17.7%,13.5µM*,9.2µM*,14.1µM*,27.2%
COc1ccc(NC(=O)c2ccc3c(c2)C(=O)N(CC2CCCO2)C3=O)cc1O (stereo unspecified),nt,1.0%,?,1.8%,nt,-5.7%
N#C/C(=C\c1ccc(OCc2ccc(C(=O)O)cc2)cc1)C(=O)NCc1ccccc1,nt,-1.8%,-2.7%,2.5%,nt,6.0%
CCOc1ccc(C(=O)NCC(=O)OCC(=O)Nc2ccccc2OC)cc1,-3.4%,-0.3%,23.9µM*,1.6%,-2.0%,-3.4%
CC(=O)Cc1nsc(NC(=O)c2ccc(-c3ccc(Cl)c(Cl)c3)o2)n1,2.7%,-1.0%,10.7µM*,-3.1%,3.0%,-2.2%
Cc1ccccc1C(=O)Nc1nnc(-c2ccco2)s1,-9.6%,0.562µM*,1.51µM*,1.46µM*,2µM*,0.316µM*
Cc1ccc(CN(C(=O)c2cc3ccccc3oc2=O)C2CCS(=O)(=O)C2)cc1 (stereo unspecified),4.6%,?,16.9µM*,22.7%,4.4%,?
CC#CCN1c2ccccc2[C@]23C[C@@H](C(=O)OC)N(C(=O)COCc4ccccc4)C2=NC(C(=O)OC)=C(C(=O)OC)[C@H]13,-1.1%[7.66 µM],nt,nt,nt,0.5%[9.22 µM],nt
CCCCN(Cc1cccs1)S(=O)(=O)c1cc(-c2cc(C)no2)ccc1C,nt,nt,-11.8%,nt,nt,nt
Cc1nnc(SCC(=O)c2ccc(Cl)cc2)n(N)c1=O,-0.4%,0.794µM*,2.1%,15.6%,5.01µM*,1µM*
Nc1cccc2c1C(=O)N(CC(=O)NC13CC4CC(CC(C4)C1)C3)C2=O,7.3%,-0.5%,-1.7%,0.5%,-3.0%,-2.7%
Cc1ccc(C(CNS(=O)(=O)c2ccc(Cl)cc2)N2CCN(C)CC2)cc1 (stereo unspecified),nt,2.0%,0.5%,0.9%,nt,-9.1%
COc1ccc(OC)c(S(=O)(=O)N2CCC(n3c(C)nc4cccnc43)CC2)c1,nt,nt,-3.1%,nt,nt,nt
COc1ccc(-c2cn3nc(N4CCCC(C(=O)NCc5ccc(Cl)cc5)C4)sc3n2)cc1 (stereo unspecified),nt,nt,12µM*,nt,nt,nt
Cc1cccc(NC(=O)c2ccc(N3C(=O)C4CCCCC4C3=O)cc2)c1C (stereo unspecified),nt,-2.7%,4.9%,2.7%,nt,-4.5%
Cc1ccc2c(c1)c1c(c(=O)n(-c3cccc(Cl)c3)c(=O)n1CC(=O)c1ccc(Cl)cc1)n2C,nt,nt,2.0%,nt,-41.1%,nt
COc1ccc(S(=O)(=O)Nc2ccccc2C(=O)N2CCOCC2)cc1F,nt,9.2%,-1.2%,-0.4%,nt,4.0%
COc1ccc(OC)c(NC(=O)Cn2c(=O)c3cccn3c3ccccc32)c1,nt,nt,-2.0%,nt,nt,nt
Cc1ccc(-n2cc3c(=O)n(C)c(=O)n(C)c3c2)cc1C,0.2%,27.7%,?,0.5%,2.9%,26.9%
COc1cc2nc(N3CCN(C(=O)[C@@H]4COc5ccccc5O4)CC3)nc(N)c2cc1OC,1.8%[17.1 µM],nt,nt,nt,0.7%[20.6 µM],nt
O=C(CN1CCN(C2CCCCC2)C(=O)C1=O)Nc1ccc(Cl)cc1,nt,nt,-2.2%,nt,nt,nt
Cc1cc(C(=O)OC2CCOC2=O)c2ccccc2n1 (stereo unspecified),0.2%,2.2%,0.8%,-0.8%,-11.4%,-0.9%
SMILES,KinaseGlo FLuc,NPC1 prom act,FLuc counter,ELG1 genotoxic,SMN2 splice enh,Rab9 prom act
Cc1ccc(C(=O)Nc2cccc(C(=O)NCc3ccccc3)c2)cc1,-2.6%,12.8%,8.49µM*,-8.2%,-14.2%,9.8%
COCCCNC(=O)COc1ccc(Br)cc1Cl,0.5%,?,?,?,15.8µM*,?
COc1ccc(Cl)cc1S(=O)(=O)Nc1ccc2[nH]c(=O)[nH]c2c1,nt,nt,0.4%,nt,2.8%,nt
CCC(=O)NC(=S)Nc1ccc(NC(=O)CC)cc1,-0.9%,-2.7%,-7.5%,0.4%,11.7%,0.3%
CSc1ccc(CNc2ccc(C)cc2)cc1,-1.4%,3.55µM*,9.53µM*,?,-5.3%,3.98µM*
CC(=O)CSc1nc(-c2ccccc2)c(-c2ccccc2)o1,nt,-0.3%,2.7%,-0.5%,nt,-0.9%
Cc1nn2c(nc1=O)SCC(c1ccccc1)=N2,-0.5%,2.24µM*,3.0%,?,?,3.55µM*
Cc1ccc(/C=N/NC(=O)c2csc(C)c2)o1,1.4%,22.6%,15.1µM*,8.0%,11.3%,10.4%
CCOC(=O)Cc1csc(/N=C/c2c(O)n(-c3ccccc3C(F)(F)F)c(=O)c3ccccc23)n1,5.5%,-2.3%,10.7µM*,-5.8%,-10.3%,-2.5%
O/N=C\c1cnc(N2CCN(c3ccccc3)CC2)s1,nt,15.8%,16.9µM*,?,nt,?
Nc1ccc(C(=O)Nc2ccccc2C(=O)O)cc1,-11.3%,23.8%,6.01µM*,?,-12.8%,19.9%
Cc1cc(C(=O)COc2ccccc2Cl)c(C)n1-c1ccc2c(c1)OCO2,-1.8%,19.2%,21.3µM*,?,?,25.2%
Cc1nn(C)c2c1c(C(F)(F)F)cc(=O)n2C(C)C(=O)N1CCN(c2ccccc2)CC1 (stereo unspecified),nt,nt,6.8%,nt,nt,nt
COc1cccc(CNC(=O)c2ccc(C(=O)NCc3cccc(OC)c3)cc2)c1,nt,-0.6%,3.2%,?,nt,-2.7%
O=C(Nc1ccccc1)c1cccc(-c2nnc(-c3ccccc3)o2)c1,2.9%,2µM*,-11.9%,?,1µM*,3.98µM*
O=C(Cc1ccccc1)Nc1ccc(NC(=O)c2ccco2)nc1,-8.2%,2.24µM*,16.9µM*,?,?,2.51µM*
Cc1ccccc1OCC(=O)Nc1ccc2c(c1)OCO2,-10.5%,?,13.5µM*,?,-8.9%,7.3%
COc1ccc(NC(=O)Nc2cccc(-c3cn4cccnc4n3)c2)cc1,nt,nt,1.69µM*,nt,5.5%,nt
CNC(=O)NC(=S)NC(=O)c1ccc(OC)cc1,0.7%,16.5%,-16.7%,9.8%,-1.3%,21.2%
Cc1ccc2cccc(OCC(=O)Nc3ccc4c(c3)OCO4)c2n1,-2.3%,6.4%,-19.2%,-7.4%,-16.7%,-2.9%

# Screening data from PubChem BioAssay.
